Results reported in the antibiotic and cytotoxicity screens of Wong et al. (2023).
Screen size: about 39,000 compounds; about 3,300 (8.5%) were called active. The full list was thinned out, with actives kept by preference.

Each compound was assayed on HepG2 (assay: cytotoxicity call (relative viability < 0.9)). Details: 10 µM.
`O=C1OCC=C[C@H]2O[C@@]34C=CCN(c5ccc(Cl)cc5)C(=O)[C@H]3N(CCCCCCO)C(=O)[C@@H]4[C@@H]12` was tested, and the cytotoxicity call was “inactive”. For `Cc1ccc(S(=O)(=O)Nc2ccc3c(c2)C(=O)N([C@H](C)CO)C[C@H](C)[C@H](CN(C)C(=O)Nc2ccc4c(c2)OCO4)OCCCC[C@H](C)O3)cc1`, the cytotoxicity call was “active”. For `C[C@@H]1CCCCO[C@H](CN(C)Cc2ccccc2)[C@@H](C)CN([C@@H](C)CO)C(=O)c2cc(NC(=O)Nc3ccccc3)ccc2O1`, the cytotoxicity call was “inactive”. For `C[C@@H]1O[C@@H](Oc2c(-c3cc(O)c(O)c(O)c3)oc3cc(O)cc(O)c3c2=O)[C@H](O)[C@H](O)[C@H]1O`, the cytotoxicity call was “inactive”. For `CN1CCN(C(=O)C[C@H]2CC[C@@H]3[C@H](COC[C@@H](O)CN3Cc3ccc4c(c3)OCO4)O2)CC1`, the cytotoxicity call was “inactive”. In the case of `C[C@H](CO)N1C[C@H](C)[C@@H](CN(C)S(C)(=O)=O)Oc2ccc(NC(=O)Nc3ccc(C(F)(F)F)cc3)cc2CC1=O`, the cytotoxicity call is reported as “inactive”. `C[C@@H]1CN([C@H](C)CO)C(=O)c2cccc(NS(=O)(=O)c3cn(C)cn3)c2O[C@@H]1CN(C)Cc1ccncc1` was tested, and the cytotoxicity call was “inactive”. `CN(C)c1nc(NCCO)c2cnn(C)c2n1` was tested, and the cytotoxicity call was “inactive”. `Cc1cc(-c2ccc(N=Nc3ccc4c(S(=O)(=O)[O-])cc(S(=O)(=O)[O-])c(N)c4c3O)c(C)c2)ccc1N=Nc1ccc2c(S(=O)(=O)[O-])cc(S(=O)(=O)[O-])c(N)c2c1O.[Na+].[Na+].[Na+].[Na+]` was tested, and the cytotoxicity call was “active”. `O=C(Cc1ccncc1)NCC[C@@H]1CC[C@@H](NC(=O)C2CCOCC2)[C@H](CO)O1` was tested, and the cytotoxicity call was “inactive”. With `C[C@@H]1CCCCO[C@H](CN(C)Cc2ccc3c(c2)OCO3)[C@H](C)CN([C@H](C)CO)C(=O)c2cc(NS(=O)(=O)c3ccc(F)cc3)ccc2O1` the cytotoxicity call was “inactive”. With `COc1ccc(C#Cc2ccc3c(c2)O[C@H](CN(C)C(=O)c2ccccn2)[C@@H](C)CN([C@@H](C)CO)S3(=O)=O)cc1` the cytotoxicity call was “inactive”. In the case of `COc1ccc2c3c([nH]c2c1)[C@H](CO)N(C[C@]13CN(Cc2ccccc2)C1)S(=O)(=O)c1cn(cn1)C`, the cytotoxicity call is reported as “inactive”. `COc1cc(/C=C/C(=O)N2CCC=CC2=O)cc(OC)c1OCCOCCOCCOCCC(=O)OC(C)(C)C` was tested, and the cytotoxicity call was “active”. In the case of `O=C(C=Cc1ccc(O)cc1)c1ccccc1O`, the cytotoxicity call is reported as “inactive”. For `C[C@@H]1CCCCO[C@@H](CN(C)C(=O)Nc2ccccc2)[C@H](C)CN([C@H](C)CO)C(=O)c2cc(NS(=O)(=O)c3ccccc3)ccc2O1`, the cytotoxicity call was “inactive”. For `Cc1ccc(S(=O)(=O)N(C)C[C@@H]2OCCCC[C@H](C)Oc3ccc(NC(=O)NC4CCCCC4)cc3C(=O)N([C@@H](C)CO)C[C@H]2C)cc1`, the cytotoxicity call was “active”. For `Cc1cc(C(=O)Nc2cccc3c2O[C@H](CN(C)Cc2ccc(Oc4ccccc4)cc2)[C@@H](C)CN([C@H](C)CO)C3=O)n(C)n1`, the cytotoxicity call was “active”. For `C[C@@H]1CN([C@@H](C)CO)C(=O)CCCn2cc(nn2)CO[C@H]1CN(C)C(=O)Nc1ccc(N2CCCCC2)cc1`, the cytotoxicity call was “inactive”. `C[C@@H]1CCCCO[C@H](CN(C)Cc2ccncc2)[C@H](C)CN([C@H](C)CO)C(=O)c2cc(NC(=O)Nc3ccc(C(F)(F)F)cc3)ccc2O1` was tested, and the cytotoxicity call was “active”. `C[C@@H]1CN([C@@H](C)CO)C(=O)c2cccc(NC(=O)Nc3ccc(C(F)(F)F)cc3)c2O[C@@H]1CN(C)Cc1ccc(Oc2ccccc2)cc1` was tested, and the cytotoxicity call was “active”. In the case of `C[C@H]1CN([C@@H](C)CO)C(=O)c2cccc(NC(=O)c3ccc(-c4nccs4)cc3)c2O[C@@H]1CN(C)C(=O)Nc1cccc2ccccc12`, the cytotoxicity call is reported as “inactive”. In the case of `CO[C@H](CN(C)S(=O)(=O)c1cn(C)cn1)[C@@H](C)CN(C(=O)Nc1ccc(C(F)(F)F)cc1)[C@@H](C)CO`, the cytotoxicity call is reported as “inactive”. For `CCS(=O)(=O)NCC[C@H]1CC[C@H](NS(=O)(=O)c2ccccc2C)[C@@H](CO)O1`, the cytotoxicity call was “inactive”. With `C[C@@H]1CN([C@@H](C)CO)C(=O)c2cccc(NC(=O)Nc3ccccc3)c2O[C@@H]1CN(C)S(=O)(=O)c1cn(C)cn1` the cytotoxicity call was “inactive”. In the case of `CC(C)(Sc1cc(C(C)(C)C)c(O)c(C(C)(C)C)c1)Sc1cc(C(C)(C)C)c(OC(=O)CCC(=O)O)c(C(C)(C)C)c1`, the cytotoxicity call is reported as “inactive”. With `COc1ccc(CN(C)C[C@@H]2OCCCC[C@H](C)Oc3ccc(NC(=O)Nc4ccccc4)cc3C(=O)N([C@@H](C)CO)C[C@@H]2C)cc1` the cytotoxicity call was “inactive”. For `Cc1noc(C)c1NC(=O)Nc1ccc2c(c1)C(=O)N([C@@H](C)CO)C[C@@H](C)[C@H](CN(C)S(=O)(=O)c1cccs1)OCCCC[C@@H](C)O2`, the cytotoxicity call was “inactive”. With `N#Cc1c(-c2ccccc2)no[n+]1[O-]` the cytotoxicity call was “inactive”. For `Cc1ccc(S(=O)(=O)N(C)C[C@@H]2Oc3ccc(N(C)C)cc3CC(=O)N([C@@H](C)CO)C[C@@H]2C)cc1`, the cytotoxicity call was “active”. `O=C(C[C@@H]1CC[C@H]2[C@@H](COC[C@@H](O)CN2S(=O)(=O)c2cccc(Cl)c2)O1)N1CCOCC1` was tested, and the cytotoxicity call was “inactive”. For `Cc1cc(C(=O)Nc2cccc3c2O[C@H](CN(C)Cc2ccccc2)[C@@H](C)CN([C@@H](C)CO)C3=O)n(C)n1`, the cytotoxicity call was “inactive”. In the case of `CN(C)CCCNC(=O)C[C@@H]1CC[C@@H]2[C@H](COC[C@@H](O)CN2S(=O)(=O)c2ccc(Cl)cc2)O1`, the cytotoxicity call is reported as “inactive”. `C[C@@H]1CN([C@H](C)CO)C(=O)Cc2cc(NC(=O)Nc3ccccc3)ccc2O[C@@H]1CN(C)Cc1ccc(-c2ccccc2)cc1` was tested, and the cytotoxicity call was “active”. `Cc1ccc(S(=O)(=O)Nc2ccc3c(c2)C(=O)N([C@@H](C)CO)C[C@H](C)[C@H](CN(C)Cc2ccc4c(c2)OCO4)OCCCC[C@@H](C)O3)cc1` was tested, and the cytotoxicity call was “inactive”. With `O=C(O)C(O)C(O)C(OC1OC(CO)C(O)C(O)C1O)C(O)CO` (stereo not given) the cytotoxicity call was “inactive”. For `COc1ccc(NC(=O)N(C)C[C@H]2Oc3ccc(NC(=O)Nc4ccc(C(F)(F)F)cc4)cc3CC(=O)N([C@@H](C)CO)C[C@@H]2C)cc1`, the cytotoxicity call was “inactive”. For `Cn1cnc(S(=O)(=O)N2C[C@H](O)COC[C@H]3O[C@H](CC(=O)NC4Cc5ccccc5C4)CC[C@@H]32)c1`, the cytotoxicity call was “inactive”. In the case of `O=C(NCc1ccccn1)C1CCNCC1`, the cytotoxicity call is reported as “inactive”. `C[C@@H]1CCCCO[C@H](CN(C)CC2CCCCC2)[C@H](C)CN([C@@H](C)CO)C(=O)c2cc(NC(=O)c3ccncc3)ccc2O1` was tested, and the cytotoxicity call was “inactive”. `COCCNC(=O)C[C@H]1CC[C@@H](NS(=O)(=O)c2ccc(C)cc2)[C@@H](CO)O1` was tested, and the cytotoxicity call was “inactive”. With `C[C@H](CO)N1C[C@H](C)[C@@H](CN(C)S(=O)(=O)c2ccc(Cl)cc2)OCCCC[C@H](C)Oc2ccc(NC(=O)CCC(F)(F)F)cc2C1=O` the cytotoxicity call was “inactive”. `COc1cccc(NC(=O)N(C)C[C@@H]2Oc3cc(C#CC4(O)CCCC4)ccc3S(=O)(=O)N([C@@H](C)CO)C[C@@H]2C)c1` was tested, and the cytotoxicity call was “inactive”. In the case of `CC(C)NC(=O)N(C)C[C@@H]1Oc2ncc(-c3ccc(C(=O)N(C)C)cc3)cc2C(=O)N([C@@H](C)CO)C[C@H]1C`, the cytotoxicity call is reported as “inactive”. With `C[C@H]1CN([C@@H](C)CO)C(=O)Cc2cc(NC(=O)CCN3CCOCC3)ccc2O[C@@H]1CN(C)Cc1ccncc1` the cytotoxicity call was “inactive”. For `C[C@@H]1CCCCO[C@H](CN(C)Cc2ccc(C(F)(F)F)cc2)[C@H](C)CN([C@H](C)CO)C(=O)c2cc(NC(=O)CCCN(C)C)ccc2O1`, the cytotoxicity call was “inactive”. For `O=C(C[C@@H]1CC[C@@H]2[C@H](COC[C@H](O)CN2S(=O)(=O)c2ccc(Cl)cc2)O1)N[C@@H]1CCN(Cc2ccccc2)C1`, the cytotoxicity call was “active”. In the case of `COCC(=O)N1[C@H](C(=O)NCc2ccccc2)[C@@H](CO)[C@@H]2Cn3c(cccc3=O)[C@@H]21`, the cytotoxicity call is reported as “inactive”. In the case of `C[C@H](CO)N1C[C@H](C)[C@@H](CN(C)S(C)(=O)=O)OCCCC[C@H](C)Oc2ccc(NC(=O)Nc3ccc(C(F)(F)F)cc3)cc2C1=O`, the cytotoxicity call is reported as “inactive”. `Cc1ccc(S(=O)(=O)N(C)C[C@H]2OCCCC[C@H](C)Oc3ccc(NC(=O)CCC(F)(F)F)cc3C(=O)N([C@H](C)CO)C[C@@H]2C)cc1` was tested, and the cytotoxicity call was “inactive”. With `O=C(C=Cc1ccc(O)c(O)c1)OC1CC(O)(C(=O)O)CC(O)C1O` (stereo not given) the cytotoxicity call was “inactive”. `C[C@@H]1CN([C@@H](C)CO)C(=O)c2cc(NC(=O)C3CCCCC3)ccc2O[C@@H](C)CCCCO[C@@H]1CN(C)C(=O)Nc1cccc2ccccc12` was tested, and the cytotoxicity call was “active”. For `Cc1noc(C)c1NC(=O)Nc1ccc2c(c1)C(=O)N([C@H](C)CO)C[C@H](C)[C@H](CN(C)S(=O)(=O)c1ccc(F)cc1)OCCCC[C@H](C)O2`, the cytotoxicity call was “inactive”. With `COc1ccc2c3c([nH]c2c1)[C@H](CO)N(Cc1ccccc1)C[C@]13CCN(CC1)C(=O)Nc1cccc(c1)F` the cytotoxicity call was “inactive”. In the case of `c1cc([C@@H]2CNCCN2)[nH]n1`, the cytotoxicity call is reported as “inactive”. With `C[C@H](CO)N1C[C@H](C)[C@H](CN(C)S(=O)(=O)c2cn(C)cn2)Oc2cc(C3=CCCCC3)ccc2S1(=O)=O` the cytotoxicity call was “inactive”. In the case of `CCS(=O)(=O)N1C[C@]2(CCN(CC2)Cc2cccc(c2)OC)c2c([nH]c3cc(ccc23)OC)[C@@H]1CO`, the cytotoxicity call is reported as “inactive”. `C[C@@H]1CN([C@H](C)CO)C(=O)c2cc(NC(=O)Nc3ccc(C(F)(F)F)cc3)ccc2O[C@H]1CN(C)S(C)(=O)=O` was tested, and the cytotoxicity call was “inactive”. With `CC1(C)S[C@@H]2[C@H](NC(=O)[C@H](N)c3ccc(O)cc3)C(=O)N2[C@H]1C(=O)O` the cytotoxicity call was “inactive”.
